The values below come from the supplement of paper PMC10338343.

± gives the standard deviation.
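Also: 1 nM active piRISC with 0.1 nM target library at 33 °C single turnover.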

The subject of the test is MILI (PIWIL2) piRISC loaded with piRNA #1 (26 nt). Description: pre-steady-state target cleavage rate (min^-1); guide: piRNA #1 5'p-UGAGGUAGUAGGUUGUAUAGUAUCCA; MIWI and MILI are mouse PIWI proteins and EfPiwi is from a freshwater sponge; tags in brackets are library labels; higher = faster piRNA-guided slicing of the target. To be noted: auxiliary factor: 500 nM mouse GTSF1. Summed up: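 In HEPES–potassium acetate buffer at 33 °C, […] transcribed, DNA-blocked target RNA library was mixed with 1 nM active affinity-purified piRISC carrying one synthetic guide, with or without 500 nM GTSF1 partner protein, for 0–8 or 0–960 min. Uncleaved targets were sequenced and normalised to depth and to weakly complementary targets; three trials were pooled and k3 was capped at 0.0001 min^-1. The pre-steady-state cleavage rate followed from a burst-and-steady-state fit.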
For the sequence GGAGACCUAUGAUUACAACGUACAACCUCA, the “pre-steady-state target cleavage rate” value was determined as 0.00532 ± 0.0027. As for GGAGAGGAUACUAUACAACCUACUACGUGA, the “pre-steady-state target cleavage rate” value turned out to be 0.0154 ± 0.004.

Turning to GGAGACCUAUGAUAUCAACCUACAACCUCA, the “pre-steady-state target cleavage rate” value was 0.00288 ± 0.0026. Take GGAGACCUAUGUAUACUACGUACUACCUCA: the “pre-steady-state target cleavage rate” value stood at 0.00798 ± 0.0023. For the sequence GGAGACCUAACUAAUCAACCUACUACCUCA, the “pre-steady-state target cleavage rate” value came out at 0.0719 ± 0.016. For GGAGACGAUACUUUAGAACCUACUACCUCA, the “pre-steady-state target cleavage rate” value was 0.16 ± 0.01. With GGAGACCAUACUAUACUACCUACAACCUCA the figure was 0.185 ± 0.023; with GGAGACCUACCUAUACAACCUACUACCUCA, 0.117 ± 0.026. Take GGAGACCUAUGAUUACUACCUACAACCUCA: the “pre-steady-state target cleavage rate” value came out at 0.00398 ± 0.0024. With GGAGACCAUACUAUACAACGAUCUACCUCA the figure was < 0.0001; with GGAGACCUAUGAUUACAUCCUUCUACCUCA, 0.00314 ± 0.0026; with GGAGACCUAUGAUAUGUUCCUACUACGUGA, < 0.0001. Consider GGAGACCUAUGAUAUCAACCUACUAACCUCA, for which the “pre-steady-state target cleavage rate” value turned out to be 0.00255 ± 0.0025. On to GGAGACCUAUGAAUUCAACCUACUACCUCA, for which the “pre-steady-state target cleavage rate” value was determined as 0.00274 ± 0.0019. As for GGAGACCUUACUAUACAACCUACUACAUCA, the “pre-steady-state target cleavage rate” value was determined as 0.106 ± 0.013. With GGAGACCUUACUAUACAACCUAGUACCACA the figure was 0.00907 ± 0.0036. The result for GGAGACCUAACUAUACAACCUACGUACCUCA reads 0.0356 ± 0.015. With GGAGAGGAUACAAUACAUCCUACUACCUCA the figure was 0.239 ± 0.021; with GGAGACCUAUGAAUACAACCUACUACCUGA, 0.00268 ± 0.0026.

On to GGAGACCUAUCUAGACAACCUACUACCUCA, for which the “pre-steady-state target cleavage rate” value was 0.103 ± 0.016. As to GGAGUGGAUACUAUACUUGCUACUACCUCA, the “pre-steady-state target cleavage rate” value came out at 0.0633 ± 0.0052. Take GGAGACGAUACUUUACAACCUACUAGCUCA: the “pre-steady-state target cleavage rate” value came out at 0.0695 ± 0.013. Take GGAGACGAUACUAUACUUGCUACUACCUCA: the “pre-steady-state target cleavage rate” value came out at 0.0658 ± 0.0062. Consider GGAGACCUAUGAUAUGAACCACUACCUCA, for which the “pre-steady-state target cleavage rate” value was < 0.0001.

For GGAGUGGAUACUUUACAACCUAGUACCUCA, the “pre-steady-state target cleavage rate” value worked out at 0.0239 ± 0.0053. The result for GGAGACCUAACUAUACAAGCUACUUCCUCA reads 0.144 ± 0.024. The result for GGAGACCUAACUAUUCUACCUACUACCUCA reads 0.104 ± 0.021; that for GGAGACCUAUGUAUACAACCUAGCUACCUCA, 0.00713 ± 0.0027; that for GGAGACCUAUGAAUACAACCUACUACCUACA, 0.00696 ± 0.0027.

For the sequence GGAGACCUAUCUAUGACAACCUACUACCUCA, the “pre-steady-state target cleavage rate” value is 0.0545 ± 0.0096. For the sequence GGAGACCUAACUAUUCAACCUAGUACCUCA, the “pre-steady-state target cleavage rate” value came out at 0.0158 ± 0.0076. As to GGAGACCUAUGAUAUGAACCUGCUACCUCA, the “pre-steady-state target cleavage rate” value was < 0.0001. In the case of GGAGACCUAUCUAUACAACCUACGUACCUCA, the “pre-steady-state target cleavage rate” value amounted to 0.0605 ± 0.012. With GGAGACCUAUCUAUACAACCUACUUACCUCA the figure was 0.121 ± 0.015. In the case of GGAGACCUAUGUAUACAAGCUACUACGUCA, the “pre-steady-state target cleavage rate” value worked out at 0.0451 ± 0.009.

Consider GGAGACCUAUGAAUACUACCUACUACGUCA, for which the “pre-steady-state target cleavage rate” value turned out to be 0.00344 ± 0.0026.

Take GGAGACCUUACUAUAUCAACCUACUACCUCA: the “pre-steady-state target cleavage rate” value worked out at 0.0609 ± 0.0086. “GGAGACCUAUGAUAACAACCUACUACCUCA [g2:g16:cont:t1A]”: the “pre-steady-state target cleavage rate” value was 0.00406 ± 0.003. On to GGAGUGGAUACUUUACAACCUACUACCUGA, for which the “pre-steady-state target cleavage rate” value stood at 0.0844 ± 0.011.

As to GGAGACCUUACUAUACAUCGUACUACCUCA, the “pre-steady-state target cleavage rate” value turned out to be 0.0364 ± 0.0047.
